# Compounds without any hit were thinned out: in the full panel of roughly 83,000, 20% have a hit.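 Assay: single dose, 48 h. Readout: percent growth (0 = no net growth; negative = cell death). Active: <10.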 A number with no mark means an inactive call. The source made the active and inactive calls.
# Tested on: SK-MEL-28 melanoma
# Assay: NCI-60 one-dose screen, 48 h (100 = growth as untreated, 0 = no growth, -100 = all killed)
# Conditions: 10 µM unless noted
row,Structure (SMILES),growth [%]
1,COc1cc2c(c(OC)c1OC)C(=O)CC(c1cccc(NC(=O)c3cc(NC(=O)[C@H](C)N)ccc3Cl)c1)O2 (some centres not stated),63
2,C#CCOc1cc(N(CC)CC)ccc1C(C(=O)NC(C)(C)C)N(C(=O)C1CCc2cc(F)ccc2O1)c1cc(C)cc(C)c1 (configuration not stated),62.9
3,Cc1ccc(C2=NN(c3nc(-c4cc5ccccc5oc4=O)cs3)C(c3ccc(C)cc3)C2)cc1 (configuration not stated),123
4,Cn1cc(-c2nc(N)nnc2-c2c[nH]c3ccc(F)cc23)c2cc(Br)cnc21,24

# Tested on: SK-MEL-2 melanoma
# Assay: as above
# Conditions: 10 µM unless noted
row,Structure (SMILES),growth
1,Brc1ccc(-c2n(Cc3ccc4ccccc4c3)c(-c3ccccc3)c(-c3ccccc3)[n+]2Cc2ccc3ccccc3c2)cc1,-90.1% (active)
2,O=C1CCCc2cc(OCC(=O)N3CCCCC3)ccc2N1,111%
3,COc1cc2c3c(n(CCCN4CCC[C@@H]4CO)c(=O)c2cc1OC)-c1cc2c(cc1C3=O)OCO2,120%
4,CC(=O)c1c(N)c(C#N)cn1-c1ccc(Cl)cc1Cl,90.4%
5,Cc1ccc(C2CC(c3ccc(S(=O)(=O)NCCNc4nc(Nc5ccc(F)cc5)nc(N(C)C)n4)cc3)=Nc3c(N)nc(N)nc3N2)cc1 (configuration not stated),76.9%
6,Cc1ccc(C(=O)C(c2c[nH]c3ccccc23)c2c[nH]c3ccccc23)cc1,72.4%
7,COc1cc(-c2nc3ccc(C)cc3[nH]2)ccc1OCc1nnc(-c2ccc(Br)cc2)o1,83%
8,Nc1nnc(-c2c[nH]c3ccc(Br)cc23)c(-c2c[nH]c3ncc(Br)cc23)n1,-33.2% (active)
